Measured values taken from PubChem BioAssay (EPA / NIEHS).
Several values for one entry are separate records, joined by “and”; a condition that tells them apart may be missing. Equal values may be shown once. Inconclusive results are not listed. A structure can be active in one record and inactive in another. Activity calls are given as the source filed them. The calls were made as follows, unless noted: active = hit-call score of the fitted dose curve at least 0.9, where 1 is the maximum; inconclusive = response in the unintended direction; inactive = score below 0.9.

Legend:
[1] = biological target: human Norepinephrine Transporter (NET), SLC6A2 (gene 6530) (UniProt P23975); assay: NVS_TR_hNET: NovaScreen (NVS) Transporter Assay for human Norepinephrine Transporter (NET) (AID 2283377);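 also: cell-free membrane protein extracted from CHO cells expressing human NET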;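 as to AC50: displacement of radioligand from human NET seen as loss of scintillation signal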
human Norepinephrine Transporter (NET), SLC6A2 (gene 6530), sequence (P23975 whole entry, looked up): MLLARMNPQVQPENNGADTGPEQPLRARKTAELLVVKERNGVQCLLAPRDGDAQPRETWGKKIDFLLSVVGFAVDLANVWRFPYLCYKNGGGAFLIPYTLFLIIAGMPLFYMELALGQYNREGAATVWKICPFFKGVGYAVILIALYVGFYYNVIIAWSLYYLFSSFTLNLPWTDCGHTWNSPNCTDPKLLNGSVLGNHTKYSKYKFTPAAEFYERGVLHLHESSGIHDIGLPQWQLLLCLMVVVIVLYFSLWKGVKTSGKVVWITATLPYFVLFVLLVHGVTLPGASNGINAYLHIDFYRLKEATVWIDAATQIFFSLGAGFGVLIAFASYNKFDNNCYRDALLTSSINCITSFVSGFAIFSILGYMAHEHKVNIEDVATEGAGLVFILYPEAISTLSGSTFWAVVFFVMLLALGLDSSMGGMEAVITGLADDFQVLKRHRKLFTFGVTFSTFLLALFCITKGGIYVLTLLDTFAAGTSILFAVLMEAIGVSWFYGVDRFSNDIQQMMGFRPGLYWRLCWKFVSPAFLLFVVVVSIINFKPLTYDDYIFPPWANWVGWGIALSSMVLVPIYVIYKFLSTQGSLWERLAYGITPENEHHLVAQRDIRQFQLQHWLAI
Method in brief: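 In this cell-free binding screen, chemicals at 25 uM (duplicate) compete with a radioligand for CHO-derived human NET over 1 hour, with filter-based radiodetection.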

[2] = biological target: Estrogen receptor beta (Homo sapiens) (UniProt Q92731); assay: OT_ER_ERbERb_1440: Odyssey Thera (OT) 24-hour HEK293T Protein-Complementation Assay for Estrogen Receptor-beta/-beta Homodimer (AID 2283380);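 also: fluorescence gain from ER beta LBD homodimer complementation read by laser scanning cytometry; scored as signal increase over DMSO baseline for both agonists and antagonists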
Estrogen receptor beta (Homo sapiens), sequence (Q92731 whole entry, looked up, the tested form may be a part): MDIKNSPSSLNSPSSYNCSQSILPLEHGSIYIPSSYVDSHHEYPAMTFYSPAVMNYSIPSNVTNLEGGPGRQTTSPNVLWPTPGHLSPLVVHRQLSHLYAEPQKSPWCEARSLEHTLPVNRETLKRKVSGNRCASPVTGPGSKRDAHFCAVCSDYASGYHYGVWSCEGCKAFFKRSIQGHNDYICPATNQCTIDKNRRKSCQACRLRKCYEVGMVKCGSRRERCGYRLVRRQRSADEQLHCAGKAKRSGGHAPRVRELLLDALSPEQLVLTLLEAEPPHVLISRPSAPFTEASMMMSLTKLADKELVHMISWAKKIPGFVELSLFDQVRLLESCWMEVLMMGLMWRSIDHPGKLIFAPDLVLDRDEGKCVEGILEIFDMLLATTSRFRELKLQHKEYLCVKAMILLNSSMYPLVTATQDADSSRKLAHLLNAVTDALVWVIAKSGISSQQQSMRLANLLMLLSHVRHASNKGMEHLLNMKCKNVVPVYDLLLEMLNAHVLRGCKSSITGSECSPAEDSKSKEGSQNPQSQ
Method in brief: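 HEK293T cells stably expressing human ER-beta LBD (aa 310-547) PCA homodimer pair, dosed 24 h; formaldehyde-fixed, Draq5-stained. Readout: increase in nuclear (agonist) or nuclear plus cytoplasmic (antagonist) fluorescence intensity versus DMSO, gain-of-signal fitting.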

[3] = biological target: Estrogen receptor (Homo sapiens) (UniProt P03372); assay: OT_ERa_GFPERaERE_0480: Odyssey Thera (OT) 8-hour HeLa Transcription Induction Assay for Estrogen Receptor (AID 2283381; active = hit-call score of the fitted dose curve at least 0.9, where 1 is the maximum; inactive = score below 0.9)
Estrogen receptor (Homo sapiens), sequence (P03372 whole entry, looked up): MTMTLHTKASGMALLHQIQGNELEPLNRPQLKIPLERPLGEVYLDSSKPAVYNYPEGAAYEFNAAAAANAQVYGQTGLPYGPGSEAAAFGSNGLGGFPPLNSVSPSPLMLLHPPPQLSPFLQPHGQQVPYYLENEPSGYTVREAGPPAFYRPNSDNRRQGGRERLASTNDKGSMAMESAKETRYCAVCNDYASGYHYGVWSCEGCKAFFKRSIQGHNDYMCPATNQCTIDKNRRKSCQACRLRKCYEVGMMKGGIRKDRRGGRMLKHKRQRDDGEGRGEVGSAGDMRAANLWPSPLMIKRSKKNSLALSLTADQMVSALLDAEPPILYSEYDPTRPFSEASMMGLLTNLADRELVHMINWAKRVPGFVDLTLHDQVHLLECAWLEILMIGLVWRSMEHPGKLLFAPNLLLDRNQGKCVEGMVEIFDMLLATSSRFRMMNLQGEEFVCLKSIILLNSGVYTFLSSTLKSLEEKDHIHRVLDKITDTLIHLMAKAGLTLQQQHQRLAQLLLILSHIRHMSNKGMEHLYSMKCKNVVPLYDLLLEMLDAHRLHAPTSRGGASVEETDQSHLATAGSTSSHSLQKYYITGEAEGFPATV
Method in brief: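 An 8 h HeLa transcription-induction format with a GFP reporter under ERE control, read by fluorescence microscopy; single endpoint fitted positively with DMSO as baseline.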

[4] = biological target: Estrogen receptor (Homo sapiens) (UniProt P03372); assay: OT_ERa_GFPERaERE_0120: Odyssey Thera (OT) 2-hour HeLa Transcription Induction Assay for Estrogen Receptor (AID 2283382)
Method in brief: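 Two-hour compound treatment of HeLa cells preceded microscopy imaging of an inducible fluorescent reporter. Image-based quantification gave one endpoint, analysed for signal increase relative to DMSO controls.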

[5] = biological target: Retinoic acid receptor RXR-alpha (Homo sapiens) (UniProt P19793); assay: OT_NURR1_NURR1RXRa_0480: Odyssey Thera (OT) 8-hour HEK293T Protein Complementation Assay for Nurr1/retinoid X receptor (RXR) (AID 2283385)
Retinoic acid receptor RXR-alpha (Homo sapiens), sequence (P19793 whole entry, looked up, the tested form may be a part): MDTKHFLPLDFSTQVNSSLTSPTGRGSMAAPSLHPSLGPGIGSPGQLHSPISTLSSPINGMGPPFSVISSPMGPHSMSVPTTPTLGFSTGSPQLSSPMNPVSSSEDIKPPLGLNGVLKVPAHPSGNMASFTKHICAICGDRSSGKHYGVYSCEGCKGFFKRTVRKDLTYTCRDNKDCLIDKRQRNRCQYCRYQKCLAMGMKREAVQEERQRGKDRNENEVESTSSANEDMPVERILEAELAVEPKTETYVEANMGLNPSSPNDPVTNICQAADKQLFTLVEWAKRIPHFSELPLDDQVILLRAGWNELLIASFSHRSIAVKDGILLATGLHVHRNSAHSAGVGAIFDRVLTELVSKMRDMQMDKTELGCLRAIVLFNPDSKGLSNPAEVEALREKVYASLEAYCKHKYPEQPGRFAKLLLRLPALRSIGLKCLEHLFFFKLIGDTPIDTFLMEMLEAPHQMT
Method in brief: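 Gain in fluorescent complementation signal over DMSO, measured 8 hours after chemical dosing of human kidney HEK293T cells, indicated enhanced Nurr1–RXRα association.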

[6] = biological target: Retinoic acid receptor RXR-alpha (Homo sapiens) (UniProt P19793); assay: OT_NURR1_NURR1RXRa_1440: Odyssey Thera (OT) 24-hour HEK293T Protein Complementation Assay for Nurr1/retinoid X receptor (RXR) (AID 2283386)
Method in brief: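 Cell-based binding reporter: HEK293T cells, 24 h exposure, fluorescence-detected fragment complementation, DMSO as baseline.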

[7] = biological target: mouse Estrogen Receptor alpha (Era), Esr1 (gene 13982) (UniProt P19785); assay: NVS_NR_mERa: NovaScreen (NVS) Nuclear Receptor Binding Assay for mouse Estrogen Receptor alpha (Era) (AID 2283378);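 also: hit means loss of bound radioligand signal relative to DMSO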
mouse Estrogen Receptor alpha (Era), Esr1 (gene 13982), sequence (P19785 whole entry, looked up): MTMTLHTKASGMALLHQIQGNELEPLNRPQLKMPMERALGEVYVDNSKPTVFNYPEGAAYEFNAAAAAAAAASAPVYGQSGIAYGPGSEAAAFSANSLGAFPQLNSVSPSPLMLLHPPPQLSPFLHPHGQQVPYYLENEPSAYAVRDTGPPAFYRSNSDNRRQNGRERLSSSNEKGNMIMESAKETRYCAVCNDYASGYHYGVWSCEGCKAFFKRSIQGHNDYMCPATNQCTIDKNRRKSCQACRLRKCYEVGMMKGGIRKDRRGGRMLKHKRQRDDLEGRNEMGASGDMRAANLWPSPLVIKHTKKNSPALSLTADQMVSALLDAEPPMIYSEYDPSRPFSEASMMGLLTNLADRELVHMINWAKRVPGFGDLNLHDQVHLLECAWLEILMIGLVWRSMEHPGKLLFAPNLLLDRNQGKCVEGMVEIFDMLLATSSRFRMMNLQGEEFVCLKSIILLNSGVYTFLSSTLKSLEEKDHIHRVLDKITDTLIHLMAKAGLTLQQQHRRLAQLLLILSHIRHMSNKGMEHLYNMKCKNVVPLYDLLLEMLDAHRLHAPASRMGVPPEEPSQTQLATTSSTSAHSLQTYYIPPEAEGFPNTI
Method in brief: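 Filter radiodetection of radioligand displacement from extracted receptor protein, measured 18 h post-dose. Single 25 uM concentration in duplicate initially, with concentration-series follow-up. Binding loss fitted relative to DMSO.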

[8] = biological target: Bile acid receptor (Homo sapiens) (UniProt Q96RI1); assay: OT_FXR_FXRSRC1_0480: Odyssey Thera (OT) 8-hour HEK293T Protein-Complementation Assay for Farnesoid X receptor/SRC-1 Co-activator (AID 2283383)
Bile acid receptor (Homo sapiens), sequence (Q96RI1 whole entry, looked up): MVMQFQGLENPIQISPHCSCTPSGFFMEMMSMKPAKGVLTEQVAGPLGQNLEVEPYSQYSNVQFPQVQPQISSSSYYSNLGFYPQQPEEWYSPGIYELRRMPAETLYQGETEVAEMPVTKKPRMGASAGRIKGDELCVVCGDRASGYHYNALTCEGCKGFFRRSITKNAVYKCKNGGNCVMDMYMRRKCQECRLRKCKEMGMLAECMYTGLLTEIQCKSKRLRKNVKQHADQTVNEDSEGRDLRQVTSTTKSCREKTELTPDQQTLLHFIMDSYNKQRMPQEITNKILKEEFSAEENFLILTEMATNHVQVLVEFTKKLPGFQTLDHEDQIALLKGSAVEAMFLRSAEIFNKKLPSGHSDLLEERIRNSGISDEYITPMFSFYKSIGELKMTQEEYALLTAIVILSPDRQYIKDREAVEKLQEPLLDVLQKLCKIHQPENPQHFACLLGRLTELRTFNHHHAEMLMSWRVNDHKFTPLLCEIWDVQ
Method in brief: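 Readings were taken 8 h after dosing HEK293T cells in a split-reporter complementation format pairing FXR with SRC-1. Increased fluorescence relative to DMSO-treated wells defined activity.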

[9] = biological target: Bile acid receptor (Homo sapiens) (UniProt Q96RI1); assay: OT_FXR_FXRSRC1_1440: Odyssey Thera (OT) 24-hour HEK293T Protein-Complementation Assay for Farnesoid X receptor/SRC-1 Co-activator (AID 2283384)
Method in brief: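 Single endpoint, analysed for increased fluorescence against DMSO controls. HEK293T cells carrying FXR and SRC-1 linked to complementary reporter halves were exposed to chemicals for 24 h before reading.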

[10] = biological target: Agonist Androgen Response Element (ARE), AR (gene 367) (UniProt P10275); assay: OT_AR_ARELUC_AG_1440: Odyssey Thera (OT) 24-hour CHO-K1 Luciferase Assay for Agonist Androgen Response Element (ARE) (AID 2283379)
Agonist Androgen Response Element (ARE), AR (gene 367), sequence (P10275 whole entry, looked up): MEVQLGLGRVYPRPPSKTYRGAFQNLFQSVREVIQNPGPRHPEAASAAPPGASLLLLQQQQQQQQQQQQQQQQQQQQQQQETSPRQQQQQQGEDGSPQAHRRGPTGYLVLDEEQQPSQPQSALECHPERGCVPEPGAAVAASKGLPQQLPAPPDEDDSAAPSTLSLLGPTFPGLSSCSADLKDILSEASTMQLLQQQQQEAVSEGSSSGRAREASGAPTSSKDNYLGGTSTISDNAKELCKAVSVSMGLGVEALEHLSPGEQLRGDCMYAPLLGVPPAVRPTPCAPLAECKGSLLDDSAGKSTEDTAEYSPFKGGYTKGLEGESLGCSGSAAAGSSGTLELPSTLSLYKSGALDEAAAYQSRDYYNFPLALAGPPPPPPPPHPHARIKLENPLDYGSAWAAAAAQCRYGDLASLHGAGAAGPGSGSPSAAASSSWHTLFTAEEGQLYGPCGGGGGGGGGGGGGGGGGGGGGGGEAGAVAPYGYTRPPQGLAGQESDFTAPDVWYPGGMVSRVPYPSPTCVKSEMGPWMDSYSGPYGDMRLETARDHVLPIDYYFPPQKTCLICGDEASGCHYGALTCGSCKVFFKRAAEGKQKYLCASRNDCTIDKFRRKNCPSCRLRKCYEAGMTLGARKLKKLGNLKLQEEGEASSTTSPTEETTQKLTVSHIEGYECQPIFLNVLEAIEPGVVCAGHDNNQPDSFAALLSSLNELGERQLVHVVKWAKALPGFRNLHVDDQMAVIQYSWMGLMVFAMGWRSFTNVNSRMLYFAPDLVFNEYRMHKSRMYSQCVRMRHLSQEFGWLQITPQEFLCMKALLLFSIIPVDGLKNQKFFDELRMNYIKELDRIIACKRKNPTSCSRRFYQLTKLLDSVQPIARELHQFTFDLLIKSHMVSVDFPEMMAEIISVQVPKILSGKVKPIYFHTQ
Method in brief: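 Luminescence increase above DMSO, read after a 24 h compound treatment of CHO-K1 cells expressing an androgen response element luciferase reporter, gives the single primary endpoint; concentration-response fitting used the positive direction.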

Measured: AC50

Cc1ccc(O)c(C)c1
inactive: [2] | [3] | [4] | [5] | [6]
active: [1] 11.5 µM

CCCCCCCCCC[N+](C)(C)CCCCCCCCCC
active: [1] 1.46 µM | [7] 5550 nM | [3] 17.1 µM | [4] 16.1 µM
inactive: [8] | [9]

CC(C)(c1ccccc1)c1ccc(O)cc1
inactive: [7]
active: [1] 15.5 µM | [7] 2.98 µM and 11 µM | [2] 2 µM and 11.9 µM and 2.17 µM | [3] 770 nM and 897 nM and 861 nM | [4] 633 nM and 791 nM and 967 nM

CCCCCCCCOC(=O)c1ccccc1C(=O)OCCCCCCCC
not listed: [1] | [10]
inactive: all other assays above

O=NN(c1ccccc1)c1ccccc1
active: [1] 14 µM
not listed: [2] | [7] | [10]
inactive: all other assays above

NS(=O)(=O)C(F)(F)C(F)(F)C(F)(F)C(F)(F)C(F)(F)C(F)(F)C(F)(F)C(F)(F)F
active: [3] 42 µM | [4] 23.7 µM | [8] 79.1 µM | [9] 84.4 µM | [5] 83.3 µM
inactive: [7] | [10] | [2] | [5] | [6]

c1ccc(-c2ccccc2)cc1
inactive: [1] | [2] | [3] | [4] | [8] | [6]

ClC(Cl)=C(c1ccc(Cl)cc1)c1ccc(Cl)cc1
active: [4] 11.8 µM | [8] 85 µM and 83.5 µM and 85.1 µM | [9] 93 µM and 84.9 µM and 88.2 µM | [5] 78.3 µM [middle of 4 runs] | [6] 79.2 µM and 79.5 µM and 80 µM
inactive: [7] | [3] | [4] | [6]

Cc1cc(O)ccc1Cl
inactive: [7] | [4] | [8] | [5] | [6]
active: [2] 52.5 µM | [9] 34.7 µM

Nc1ccc(-c2ccc(N)cc2)cc1
inactive: [2] | [3] | [4] | [5] | [6]
active: [1] 11.8 µM

CCC(C)(c1ccc(O)cc1)c1ccc(O)cc1
active: [1] 8.33 µM | [4] 213 nM [middle of 5 runs] | [8] 12.1 µM | [9] 30.2 µM and 32.2 µM | [5] 30.8 µM and 67 µM and 68.3 µM | [6] 92.5 µM and 87.7 µM
inactive: [8] | [9] | [5] | [6]

Clc1ccc(C(c2ccccc2Cl)C(Cl)(Cl)Cl)cc1 (centres undefined)
active: [7] 51.7 nM | [2] 2.14 µM and 2.1 µM and 2.35 µM | [5] 54.9 µM and 58.4 µM and 63.9 µM | [6] 59.9 µM
inactive: [7] | [6]

CC#Cc1cc(C)nc(Nc2ccccc2)n1
inactive: [1] | [2] | [3] | [4] | [5] | [6]

ClC1=C(Cl)[C@]2(Cl)[C@@H]3[C@H]4C[C@H]([C@@H]5O[C@H]45)[C@@H]3[C@@]1(Cl)C2(Cl)Cl
inactive: [7] | [3] | [5] | [6]

CCCCCCCCCc1ccc(O)cc1
active: [2] 12.5 µM and 12.1 µM | [5] 50 µM | [6] 79.1 µM and 85.9 µM
inactive: [7] | [3] | [4] | [5]

CCCN(CCC)N=O
inactive: [7] | [2] | [3] | [4] | [5] | [6]

CC(C)(O)C(=O)Nc1ccc([N+](=O)[O-])c(C(F)(F)F)c1
inactive: [7] | [10] | [2] | [3] | [4] | [5] | [6]
active: [7] 2700 nM

Cc1cc(-c2ccc(N)c(C)c2)ccc1N
inactive: [7] | [3] | [4] | [5] | [6]
active: [7] 999 nM | [3] 37.2 µM | [4] 50 µM

O=C(O)C(F)(F)C(F)(F)C(F)(F)C(F)(F)C(F)(F)C(F)(F)C(F)(F)C(F)(F)F
not listed: [6] | [8] | [10]
inactive: all other assays above

Oc1c(Cl)c(Cl)c(Cl)c(Cl)c1Cl
inactive: [7] | [3] | [4] | [5] | [6]

CC(c1ccc(O)cc1)(c1ccc(O)cc1)c1ccc(O)cc1
inactive: [5]
active: [7] 768 nM | [3] 3.62 µM | [4] 2.96 µM

CCOC(=O)C(O)(c1ccc(Cl)cc1)c1ccc(Cl)cc1
inactive: [7] | [10] | [2] | [3] | [4]
active: [1] 15.5 µM

CCC(=O)O[C@H]1CC[C@H]2[C@@H]3CCC4=CC(=O)CC[C@]4(C)[C@H]3CC[C@]12C
inactive: [7] | [2] | [3] | [4] | [5] | [6]
active: [10] 3.34 nM and 0.907 nM and 1.93 nM | [2] 12.7 µM and 3.36 µM and 12.8 µM | [3] 12.3 µM | [5] 42.7 µM and 57.9 µM | [6] 73.3 µM and 73.7 µM and 78.4 µM

O=C(N[C@H]1CN2CCC1CC2)c1cc2ccoc2cn1
active: [10] 71.8 µM
inactive: [2] | [3] | [4] | [5] | [6]

O=C(NC(=O)c1c(F)cccc1F)Nc1cc(Cl)c(OC(F)(F)C(F)F)c(Cl)c1
inactive: [10] | [2] | [3] | [4] | [5] | [6]

CC(C)C(=O)OCC(C)(C)C(OC(=O)C(C)C)C(C)C (centres undefined)
inactive: [1] | [7] | [2] | [3] | [4] | [6]

Oc1ccc(Cl)cc1Cl
active: [1] 9.75 µM
not listed: [6] | [10]
inactive: all other assays above

C[C@]12CCC(=O)C=C1CC[C@@H]1[C@@H]2CC[C@@]2(C)[C@H]1CC[C@]2(C)O
active: [8] 16.1 µM and 16.7 µM and 11.7 µM | [9] 23.5 µM and 27.9 µM and 33.2 µM
inactive: [7] | [3] | [4] | [8] | [9] | [5] | [6]
